According to PubChem BioAssay AID1768 (National Center for Advancing Translational Sciences (NCATS), 2009):
The campaign covered roughly 270,000 compounds. About 620 (0.23%) were called active. Inconclusive results (about 12%) are left out. The full list was thinned out, with actives kept by preference. A number with no mark means an inactive call. Calls come from the whole dose curve; as a rule, active = well fitted inhibition curve with a large enough effect in the polarisation, with a control signal flat (not every such curve was filed as active); inconclusive = small, poorly fitted or top-dose-only effect, or effect the other way, or a change in a side signal; inactive = no such curve, though single readings can be large or run the other way; the % refers to the polarisation.
Potency is the fitted concentration of half-maximal effect.
Throughout, for FP activity change, negative = inhibition: % of control where 0% means no effect.

The molecules below were run against Menin (Homo sapiens) (UniProt O00255) (assay: qHTS Assay for Inhibitors Targeting the Menin-MLL Interaction in MLL Related Leukemias: Competition With Texas Red Labeled MLL-derived Mutant Peptide). Conditions: fluorescence polarization; series mostly up to 61.6 µM; FP activity change, negative = inhibition: at the top concentration.
Menin (Homo sapiens), sequence (O00255 whole entry, looked up, the tested form may be a part): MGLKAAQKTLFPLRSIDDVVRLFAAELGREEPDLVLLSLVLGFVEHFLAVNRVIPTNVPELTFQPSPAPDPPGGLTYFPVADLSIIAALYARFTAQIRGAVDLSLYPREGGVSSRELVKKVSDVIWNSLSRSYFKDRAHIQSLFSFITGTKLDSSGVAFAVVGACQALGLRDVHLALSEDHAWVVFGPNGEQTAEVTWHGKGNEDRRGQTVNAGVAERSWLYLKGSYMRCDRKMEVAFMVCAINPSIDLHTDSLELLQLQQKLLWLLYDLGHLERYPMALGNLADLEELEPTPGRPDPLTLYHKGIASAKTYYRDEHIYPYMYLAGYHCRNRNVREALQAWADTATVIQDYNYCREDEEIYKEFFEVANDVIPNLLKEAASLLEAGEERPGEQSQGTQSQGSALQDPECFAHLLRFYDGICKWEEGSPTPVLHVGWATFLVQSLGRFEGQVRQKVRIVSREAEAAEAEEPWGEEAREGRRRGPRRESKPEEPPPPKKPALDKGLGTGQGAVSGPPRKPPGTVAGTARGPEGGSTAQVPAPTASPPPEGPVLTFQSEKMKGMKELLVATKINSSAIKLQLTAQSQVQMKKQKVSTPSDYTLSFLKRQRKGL
Text: qHTS Assay for Inhibitors Targeting the Menin-MLL Interaction in MLL Related Leukemias NIH Chemical Genomics Center [NCGC] NIH Molecular Libraries Probe Centers Network [MLPCN] MLPCN Grant: MH084875-01A1 Assay Submitter (PI): Jolanta Grembecka, Tomasz Cierpicki, University of Virginia Translocations of the MLL (Mixed Lineage Leukemia) gene are frequently found in human leukemias affecting both children and adults. Fusion of MLL to one of more than 60 genes results in generation of oncogenic proteins upregulating Hox genes, which are vital to blood cell development. Patients harboring fusion of the MLL gene suffer from aggressive leukemias and respond poorly to available therapies. All of the oncogenic fusion proteins have a preserved N-terminal fragment of MLL that has been identified to interact with menin. It has been recently discovered that association with menin is critical to the leukemogenic activity of the MLL fusion oncoproteins. Selective targeting of the menin-MLL interaction could provide an attractive therapeutic approach to develop novel drugs for MLL-related leukemias. Small molecules blocking the menin-MLL interaction should reverse the oncogenic potential of MLL fusion proteins. We have developed and optimized a fluorescence polarization-based assay for the identification of Menin-MLL inhibitors. The assay was run employing two different MLL-derived peptides. The present assay uses a 12 amino acid peptide labeled with fluorescein at its N-terminus. This peptide consists of the menin high affinity binding motif from MLL and is potently bound by menin. Another peptide with a mutated sequence, labeled with Texas Red, was used in parallel as a less stringent screen for inhibitors.
The Menin protein, the MLL-wild type (w.t.) derived peptide (N-terminal 12 amino acids), the MLL-derived peptide labeled with Texas Red and the MLL-w.t. peptide labeled with Fluorescein were kindly supplied by laboratory of Dr. Jolanta Grembecka, University of Virginia. All protein and peptide solutions were stored in single use aliquots at -80C. The Eu3+ Cyrptate-conjugated mouse monoclonal antibody anti-6 Histidine (Eu3+-AB) and the Streptavidin-XL665 conjugate (XL665) were purchased from Cisbio International (Bedford, MA). All antibody and XL665 conjugate solution stocks were stored in single use aliquots at -20C. The Buffer components for all assays were purchased from Sigma-Aldrich (St. Louis, MO) and Invitrogen (Carlsbad, CA). FP Assay Reagents: 1. FP reaction buffer: 50 mM Tris-HCl pH 7.5, 50 mM NaCl, 1mM DTT. Before use, 0.05% BSA is added. 2. Menin protein, MLL-w.t. labeled with fluorescein, MLL-mutant peptide labeled with texas red. Stored in singe use aliquots at -80C. 3. MLL-w.t. unlabeled peptide as positive control: 10 uM final in FP buffer. FP Assay Procedure: 1. Prepare Menin at 200 nM, MLL-w.t.-fluorescein at 25 nM, and MLL-mutant-texas red at 50 nM mixture in FP buffer. 2. Prepare Menin at 200 nM, MLL-w.t.-fluorescein at 25 nM, MLL-mutant-texas red at 50 nM, and 10 uM MLL-w.t. unlabeled mixture in FP buffer. 3. Prepare MLL-w.t.-fluorescein at 25 nM and MLL-mutant-texas red at 50 nM mixture in FP buffer. 3. Dispense 4 ul per well of reagent in step 1 in columns 2, 4 - 48 in a black 1536 well plate, dispense 4 ul per well of reagents from steps 2 and 3 in columns 1 and 3 respectively. Incubate plate at ambient for 15 minutes. 4. Transfer 23 nl per well of compound to plate and incubate at ambient for 1 hr. 5. Read fluorescence polarization for each label using the PerkinElmer Envision. Envision protocol for fluorescein: FITC FP Dual Enh Mirror, Excitation filter 480, Emission filter (1) P-pol 535, Emission filter (2) S-pol 535 Envision protocol for texas red: FP Dual Enh Mirror, Excitation filter 555, Emission filter (1) P-pol 632, Emission filter (2) S-pol 632
For CC[N+](C)(CC)CCC[n+]1c(-c2ccccc2)c2cc(N)ccc2c2ccc(N)cc21, the Potency was 12.6 µM (active).
With O=C1CCc2cccc3c2N1CC3 the “FP activity change, negative = inhibition” value was -0.283%.
CO[C@H]1[C@@H](O)[C@@H](C)O[C@H](O[C@H]2[C@H](Oc3cccc4c(O)c5c(=O)oc6ccc(C)c7c(=O)oc(c34)c5c67)O[C@H](C)[C@H](O)[C@@H]2O)[C@@H]1O was tested, and the “FP activity change, negative = inhibition” value was 4.44%.
In the case of N#Cc1cc(Br)c(O)c(Br)c1, the “FP activity change, negative = inhibition” value is reported as 1.24%.
For CCN(CC)c1nc(C)cc(OP(=S)(OC)OC)n1, the “FP activity change, negative = inhibition” value was -16.6%.
With CC(=O)[O][Sn]([c]1ccccc1)([c]1ccccc1)[c]1ccccc1 the “FP activity change, negative = inhibition” value was -8.83%.
With CC[C@H]1CN2CCc3cc(OC)c(OC)cc3[C@@H]2C[C@@H]1C[C@H]1NCCc2cc(OC)c(OC)cc21 the Potency was 22.4 µM (active).
For C[C@]12O[C@H](C[C@@]1(O)C(=O)O)n1c3ccccc3c3c4c(c5c6ccccc6n2c5c31)CNC4=O, the “FP activity change, negative = inhibition” value was -12.3%.
In the case of C[C@@H]1C[C@H]2CC[C@H](O2)[C@H](C)C(=O)O[C@@H](C)C[C@@H]2CC[C@@H](O2)[C@@H](C)C(=O)O[C@H](C)C[C@H]2CC[C@H](O2)[C@H](C)C(=O)O[C@@H](C)C[C@@H]2CC[C@@H](O2)[C@@H](C)C(=O)O1, the “FP activity change, negative = inhibition” value is reported as -23.7%.
With COC([CH2][Hg])CNC(=O)c1ccccc1OCC(=O)O (stereo not given) the “FP activity change, negative = inhibition” value was -5.59%.
